# Measurements as given in article PMC4552634, “A New Set of Chemical Starting Points with Plasmodium falciparum Transmission-Blocking Potential for Antimalarial Drug Discovery” (PLoS ONE, 2015).
# The campaign covered roughly 13,000 compounds. About 3,200 (25%) showed an effect of 50% or more. The list shows a part of the results.
# Tested on: P. falciparum stage V gametocytes
# Set-up: BacTiter-Glo ATP luminescence viability of purified stage V gametocytes in 384-well plates, per cent inhibition versus DMSO
# Conditions: 48 h, 5 µM; inhibitor
row,SMILES,% Inhibition
1,Nc1nc(N)c2c(Cc3ccccc3)cccc2n1 [TCMDC-137764],-5.935%
2,C=CCNc1cc(-c2ccccn2)nc(-c2ccccn2)n1 [TCMDC-123787],23.88%
3,O=C(Nc1ccncc1)c1cc(C(=O)Nc2ccncc2)cc([N+](=O)[O-])c1 [TCMDC-125671],89.24%
4,CCCCN(Cc1cc(Cl)c(OC)c(OC)c1)c1ccc(C(O)(C(F)(F)F)C(F)(F)F)cc1 [TCMDC-135446],54.26%
5,CCOc1cc(CNCCCCCCNCc2cc(OCC)c(OCC)c3ccccc23)c2ccccc2c1OCC [TCMDC-137939],106%
6,CCN(CCCN1CCCCC1)c1cc(C)nc(Nc2ccc(C(F)(F)F)cc2)n1 [TCMDC-132435],28.95%
7,CCCc1ccc(NC(=O)c2ccc(CN3CCCN(Cc4ccc(OC)cc4)CC3)cc2)cc1 [TCMDC-136422],91.61%
8,O=C(/C=C/c1ccc(Cl)c(Cl)c1)NCCCCCN1CCC(NC(=S)Nc2ccc(F)cc2F)CC1 [TCMDC-135900],33.5%
9,O=C(/C=C/c1ccc2ccccc2c1)NCC1(c2ccc(-c3ccccc3)cc2)CCOCC1 [TCMDC-134257],16.18%
10,O=C(NCC1CC1)C1CCN(C(c2ccccc2)c2nc3ccccc3s2)CC1 (stereo not shown) [TCMDC-135523],-36.83%
11,O=C(Nc1cccc([N+](=O)[O-])c1)Nc1ccc(Cl)c(C(F)(F)F)c1 [TCMDC-123511],-89.27%
12,CCn1cnc2c(N3CCCS3(=O)=O)cc(C(=O)N[C@@H](Cc3ccccc3)[C@H](O)CNC(C)(C)c3cccc(C(F)(F)F)c3)cc21 [TCMDC-135450],36.58%
13,Cc1cccc2[nH]c(-c3ccc(-c4ccc(CN5CCCC5CN)cc4)cc3)nc12 (stereo not drawn) [TCMDC-132999],66.58%
14,Cc1cccc2nc(-c3ccc(-c4ccc(CN5CCC(CCN6CCCCC6)CC5)cc4)cc3)[nH]c12 [TCMDC-133929],114%
15,CN(Cc1cccc(O)c1)C1CCCN(c2cc(NC(=O)c3ccc(F)cc3)ccn2)C1 (stereo not shown) [TCMDC-134960],-31.52%
16,c1ccc(Oc2ccc(Nc3ccnc4cc(-c5cccc(CN6CCOCC6)c5)ccc34)cc2)cc1 [TCMDC-138475],-43.1%
17,N#Cc1cccc(NC(=O)C2=C(CCc3ccc4c(c3)OCO4)NC(=O)NC2c2cccc(C#N)c2)c1 (stereo not drawn) [TCMDC-136054],65.54%
18,CCOc1ccc(C(=O)Nc2cc(Br)c3c(c2)CNCC3)cc1C(F)(F)F [TCMDC-139732],37.39%
19,CCC(CC)n1cc2c(ccc3nc(N)nc(N)c32)n1 [TCMDC-138019],-28.37%
20,CN1CCCC1CCNC(=O)[C@H](CC1CCCCC1)NC(=O)c1ccc(O)c(-c2ccc(Cl)c(Cl)c2)c1 (stereo partly drawn) [TCMDC-140855],48.17%
21,CN(C)Cc1ccc(-c2cccc(Nc3nccc(NCC(O)c4ccccc4)n3)c2)cc1 (stereo not shown) [TCMDC-136467],95.23%
22,CCC(c1ccccc1)c1nn2c(-c3cccs3)nnc2s1 (stereo not drawn) [TCMDC-123825],7.835%
23,CC1(C)N=C(N)N=C(N)N1OCCCc1ccc(Cl)cc1Cl [TCMDC-131692],4.93%
24,Cc1onc(-c2ccc(Cl)cc2)c1-c1ccnn1S(=O)(=O)c1ccc(Cl)cc1 [TCMDC-123770],63.51%
25,CC(C)(C)c1nn(-c2ccc(Cl)cc2)c2[nH]c(=O)c(CNCc3ccc4c(c3)OCO4)cc12 [TCMDC-136662],74.56%

row,SMILES,% Inhibition
1,COc1c(C2CCN(CCCCNC(=O)c3ccc(-c4ccc(Cl)cc4)cn3)CC2)ccc2c1CCCC2 [TCMDC-134687],70.09%
2,CCOc1cc(C(=O)NCc2ccc(Cl)c(Cl)c2)ccc1-c1nc2ccc(Cl)cc2[nH]1 [TCMDC-140903],96.39%
3,CC(=O)Nc1nc(C(=O)Nc2cccc(-c3ccc(-c4nc5c(C)cccc5[nH]4)cc3)c2)cs1 [TCMDC-137123],80.9%
4,Cc1ccc(NC(=O)Cc2noc(CC3CCCN3C(=O)N[C@@H](C)c3ccccc3)n2)cc1 (stereo partly shown) [TCMDC-134994],0.878%
5,O=C(Nc1ccc2c(c1)CN(Cc1ccc(N3CCCC3)o1)CCC2)c1cncs1 [TCMDC-134724],-13.68%
6,COc1cccc(-c2cccc(NC(=O)C3CCN(Cc4ccc(O)cc4)CC3)c2)c1 [TCMDC-124692],72.66%
7,CC(C)C1=C[C@H]2C[C@]3(C4OCCO4)[C@@H]4CC[C@@H](C)[C@H]4C[C@@]2(C(=O)OCC2COCO2)[C@]13C(=O)OC(c1ccccc1)c1ccccc1 (stereo partly shown) [TCMDC-131949],-14.13%
8,O=C(NC1CCN(Cc2cccc(C(F)(F)F)c2)CC1)c1ccc(-c2cccc(Cl)c2)s1 [TCMDC-134364],25.17%
9,CN(C)CC1c2[nH]c3ccccc3c2CCN1C(=O)Nc1ccc(Cl)c(Cl)c1 (stereo not shown) [TCMDC-139004],3.866%
10,CC(C)NCc1cccc(-c2cccc(-c3nc4ccc(F)cc4[nH]3)c2)c1 [TCMDC-132747],-26.37%
11,COC(=O)c1ccc(CC(C)NCC(O)c2ccccc2Cl)cc1 (stereo not shown) [TCMDC-131422],7.207%
12,COc1ccc(CNC2Cc3ccccc3C2)cc1-c1ccc(S(=O)(=O)NCCN2CCCC2)s1 [TCMDC-132258],106.2%
13,CCCc1cn2c3c(cc(C(=O)N[C@@H](Cc4ccccc4)[C@H](O)CNC4CCOCC4)cc13)N(C)S(=O)(=O)CC2 [TCMDC-135772],9.174%
14,N#Cc1cc(C(=O)c2cc(Cl)ccc2O)cn(-c2cc(Cl)cc(Cl)c2)c1=O [TCMDC-125188],-6.306%
15,CC1C(c2cccc(Cl)c2)OCC(C)(C)N1C(=O)CCN1CCCCC1 (stereo not drawn) [TCMDC-137873],-11.63%
16,CCOC(=O)c1ccc(NC(=O)N[C@@H](Cc2ccccc2)C(=O)NC2CCN(Cc3ccc(OCCCN(C)C)cc3)C2)cc1 (stereo partly shown) [TCMDC-140501],106.4%
17,CCCC(C)NC(=O)c1cnn(-c2ccc(C(C)(C)C)cc2)c1OCc1ccc(Br)cc1 (stereo not drawn) [TCMDC-139598],11.83%
18,O=c1cc(NCCCNCc2ccc(Cl)c(Cl)c2)[nH]c2cc(Cl)ccc12 [TCMDC-139401],50.55%
19,Cn1cccc1C(=O)NCC(CCNc1cc(=O)c2ccccc2[nH]1)NCc1cc(Br)cc(Br)c1 (stereo not shown) [TCMDC-140218],-44.96%
20,CCN(CC)S(=O)(=O)c1ccc(C(=O)Oc2ccccc2N(Cc2ccc(OC)cc2)C2=NS(=O)(=O)c3ccccc32)cc1 [TCMDC-125657],32.63%
21,N#Cc1ccc2c(c1)CCN(CCC1CCC(NC(=O)c3cc4cccc([N+](=O)[O-])c4[nH]3)CC1)C2 (stereo not drawn) [TCMDC-139188],23.84%
22,CN(C)CCCNCc1ccc(-c2ccc(C(F)(F)F)cc2)cc1 [TCMDC-140011],92.27%
23,COc1ccc2nc(C)cc(NN=Cc3cccc([N+](=O)[O-])c3)c2c1 [TCMDC-123972],49.98%
24,Cc1cc(N[C@@H](CC(C)C)C(=O)NCc2cccs2)nc(Nc2ccccc2)n1 [TCMDC-134739],-4.41%
25,CC(C)Cc1cnc2nc(N)nc(N)c2c1 [TCMDC-137923],48.38%

row,SMILES,% Inhibition
1,CC(C)C[C@H](NC(=O)[C@H](Cc1ccccc1)N(C[C@H](Cc1ccccc1)NC(=O)OC(C)(C)C)C(=O)C(F)(F)F)C(=O)NC1CCN(Cc2ccccc2)CC1 [TCMDC-132059],-19.61%
2,O=C(/C=C/c1ccc(Cl)c(Cl)c1)NC1CCN(Cc2ccc(O)cc2)CC1 [TCMDC-141741],16.03%
3,COc1ccc(Nc2nccc(NCCNC(=O)c3cc4ccccc4s3)n2)cc1 [TCMDC-133643],10.68%
4,COc1ccc2ncc(C#N)c(CCN3CCC(NCc4ccc5c(c4)NC(=O)CO5)CC3)c2c1 [TCMDC-135645],-0.6152%
5,O=c1nc(C=Cc2ccc(Br)cc2)oc2ccccc12 [TCMDC-123878],22.17%
6,O=C(CSc1nccn1C1CCCC1)Nc1cc(C(F)(F)F)ccc1Cl [TCMDC-125066],0.3827%
7,CNC(=O)COc1ccc(Nc2nnc(-c3ccc(C)c(S(=O)(=O)NCC4CCCO4)c3)c3ccccc23)cc1 (stereo not drawn) [TCMDC-125616],3.105%
8,Cc1cc(N)c2cc(NC(=O)c3cc(C(F)(F)F)cc(C(F)(F)F)c3)ccc2n1 [TCMDC-139377],129.8%
9,Cn1cc(CN2CCCC(COC(c3ccc(F)cc3)c3ccc(F)cc3)C2)cn1 (stereo not shown) [TCMDC-136043],-3.69%
10,CC(CN(C)C)C(=O)Nc1ccc(-c2ccc(-c3nc4ccccc4[nH]3)s2)cc1 (stereo not drawn) [TCMDC-137100],21.36%
11,CN1CCC(N(Cc2ccc(-c3cnc(NCc4ccccc4)nc3)cc2)S(=O)(=O)c2ccccc2)CC1 [TCMDC-137158],31.68%
12,CCc1c[nH]c2c(N3CCCC3=O)cc(C(=O)N[C@@H](Cc3ccccc3)[C@H](O)CNC(C)(C)c3cccc(OC)c3)cc12 [TCMDC-134404],44.35%
13,CC1CN(Cc2cccc(-c3ccc(-c4nc5cc(F)ccc5[nH]4)cc3)c2)CC(C)O1.O=C(O)C(F)(F)F (stereo not shown) [TCMDC-133818],13.23%
14,Clc1ccc(Nc2nc(-c3ccccn3)cs2)nc1 [TCMDC-123885],114%
15,O=C(c1cc2c(s1)-c1cccc(Cl)c1SC2)N1CCN(c2ccncc2)CC1 [TCMDC-133145],30.1%
16,C#CCOc1ccc(CC(C)NCC(O)c2cccc(C(F)(F)F)c2)cc1 (stereo not drawn) [TCMDC-131480],12.31%
17,O=C(Nc1cccc(-c2ccc(-c3nc4cc(C(F)(F)F)ccc4[nH]3)s2)c1)c1ccncc1 [TCMDC-136960],-10.77%
18,O=C(Nc1ccc(-c2cccc(-c3nc4ccc(C(F)(F)F)cc4[nH]3)c2)cc1)c1ccoc1 [TCMDC-136845],54.13%
19,CN(C)CC1CCCN1Cc1ccccc1-c1cnn(C)c(=O)c1Oc1ccccc1F (stereo not drawn) [TCMDC-135099],9.933%
20,NCc1cccc(-c2cccc(CN(C(=O)Nc3ccccc3)C3CCN(Cc4ccccc4)CC3)c2)c1 [TCMDC-140583],102.4%
21,Cc1cc(N[C@@H](Cc2ccccc2)C(=O)NC2CCCC2)nc(NCCOc2ccccc2)n1 [TCMDC-134755],31.62%
22,O=C(Nc1cccc(CN2CCCN(Cc3cccc(Cl)c3)CC2)c1)c1ccc(Cl)c(Cl)c1 [TCMDC-141822],77.55%
23,Fc1cccc(COc2ccc(Nc3ncnc4sc(C#CCNC5CCCC5)cc34)cc2Cl)c1 [TCMDC-138786],-17.57%
